The whole screen tested about 53,000 sequences, of which about 3,700 (7%) were called active. This is one part of a sample in which actives are shown more often than they occur. Unmarked numbers belong to inactive results.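 Rule for the calls: active = gene knockdowns whose robust z-score for IL-1 alpha signal is at least 2 or at most -2, so actives lie on both sides; inactive = the rest.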
Test: Components of the Cytosolic LPS Sensing Pathway: Gene Identification via Genome-wide siRNA Screen;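 note: robust z of the log signal after scaling to non-targeting control siRNA wells of the plate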
Conditions: RAW264.7 macrophages, IL-1a HTRF, actives lie on both sides, screened at 100 nM (by protocol), cells primed 5 h with Pam3CSK4 first
How it was run: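 Using IL-1a HTRF as read-out, the screen measured release from RAW264.7 cells after 48h siRNA knockdown (100 nM), 5 h Pam3CSK4 priming and 24 h cytosolic LipidA. Values were expressed relative to negative-control wells as robust z-scores.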

For CCGUGGAACUUAAAUAGUUTT against Pard6g, which z-score is on record?
Its z-score is 2.66 (active).

For GGAUCAGGAGCUGUUUGGATT against Adamtsl4, which z-score is on record?
The z-score was 1.05.

With GGCAGCUGAAGAUUAUGGATT against Tagln as the sequence, how does the z-score read?
The z-score was 0.837.

With CGCCAGAGUGCAUAGUCUUTT against Mindy2 as the sequence, how does the z-score read?
The z-score was 1.94.

Which z-score does the source give for GGUGGAUAUUGAUAUCAAGTT against Fga here?
The z-score was 3.31 (active).

With GCUCUGUUCACACGUUUAATT against Arhgap10 as the sequence, how does the z-score read?
The z-score was -0.898.

For GCUGUUAGACCUCUUGAUUTT against Olfr1164, which z-score is on record?
Its z-score is 0.0632.

With GCUGGAUGUGAAAAGAGCGTT against Aktip as the sequence, how does the z-score read?
Its z-score is -0.00618.

For GGCUGUAUACCAAUAAAAATT against B4galt6, which z-score is on record?
Its z-score is -0.855.

With GGAAUGCAAAAAACUCUGGTT against Gzmg as the sequence, how does the z-score read?
Its z-score is 0.906.

With GCAGGAGUAAGAAUGAAUGTT against Luzp1 as the sequence, how does the z-score read?
The z-score was 0.999.

With GGAUAACUCACAAGAGUCUTT against Zdhhc16 as the sequence, how does the z-score read?
The z-score was -0.296.

For GGAAAUCUCAGGUGAGGUCTT against Clcc1, which z-score is on record?
The z-score was -0.127.

For GGACGUGGAAAACCACAGUTT against Nphp4, which z-score is on record?
The z-score was 0.0474.

With CCAUUGCAUGCAAUGACUATT against S100a10 as the sequence, how does the z-score read?
The z-score was -1.25.

With CCUCUUAUUCAGAAUGUCCTT against Bnc2 as the sequence, how does the z-score read?
Its z-score is 0.451.

With GGAUUGAAGUCCCUUUACUTT against Zdhhc16 as the sequence, how does the z-score read?
Its z-score is 2.27 (active).

Which z-score does the source give for GGCAUGAUCAGCACAUCACTT against Rpap1 here?
The z-score was 0.578.

For GGAGCUAAAUGGCUCUGAUTT against Boc, which z-score is on record?
The z-score was 2.98 (active).

With GGCUGAAGAACUCCUACAATT against Dennd1c as the sequence, how does the z-score read?
The z-score was 2.17 (active).

With GGCUGGUAUCUUUCAGAGUTT against Cox6c as the sequence, how does the z-score read?
The z-score was 2.2 (active).

Which z-score does the source give for GGAGCUGUCCAGGUUUAUUTT against Psmd6 here?
Its z-score is -2.72 (active).

For GGUUAAAAACAACUGAAAGTT against 9630028B13Rik, which z-score is on record?
The z-score was -1.04.

For GAGGGCCAUCUCUGACAUGTT against Avp, which z-score is on record?
The z-score was 0.369.

With GCUUUGGAUAGUAGACAGCTT against BC055324 as the sequence, how does the z-score read?
Its z-score is 0.199.

With GCCUUUCUGAGGGAUUUUGTT against Eif1ad as the sequence, how does the z-score read?
The z-score was -1.81.

With CCGUCCCUAUGAAAUCAGCTT against Lrat as the sequence, how does the z-score read?
Its z-score is 2.28 (active).

With GGAUUGGCAAGCAGCUAACTT against Dnase2a as the sequence, how does the z-score read?
Its z-score is -2.08 (active).

For GGUAAAAUUCCAGAGUUGUTT against Serpinb9, which z-score is on record?
Its z-score is -0.412.

With GCCAAGCUCGCCAAGAUUATT against P4ha2 as the sequence, how does the z-score read?
Its z-score is 0.273.

Which z-score does the source give for GGCUAGCAGGAUCAGCAUCTT against Rnf212 here?
Its z-score is 0.617.

For CGACUUGAACUCUAUGGCGTT against Ascl1, which z-score is on record?
Its z-score is -0.12.

For GGAAAUGACGACUACCAAGTT against Tspyl4, which z-score is on record?
The z-score was 2.74 (active).

Which z-score does the source give for GGCAAACAUGAAGAGAAGCTT against Hspb8 here?
Its z-score is 0.0665.

With GCUGAGGCAUAAAAACGAGTT against Atad3a as the sequence, how does the z-score read?
The z-score was -0.643.

For GGUGUACGAGAUCCAGGACTT against Eif3l, which z-score is on record?
Its z-score is -0.699.

With GGAAGAUCAUAAUGGACAGTT against Pcsk9 as the sequence, how does the z-score read?
The z-score was 6.01 (active).

With GUGAUUGGGAACCUGUUUATT against Paqr6 as the sequence, how does the z-score read?
Its z-score is -1.35.

For GGUGUUUACUCCGUACCCATT against Tbrg4, which z-score is on record?
Its z-score is -2.

With GCAUUUCCUAUAAUCGUUGTT against Olfr360 as the sequence, how does the z-score read?
Its z-score is 0.371.

With “CCUCUACAAUGUAACCAACTT against Kir3dl2” as the sequence, how does the z-score read?
Its z-score is -0.183.

For GCAGGUGAAAGUGCAGAUCTT against Timm13, which z-score is on record?
The z-score was 3.35 (active).

With CCUAAAUUAGUAGGACGGUTT against Cdkn1a as the sequence, how does the z-score read?
The z-score was 0.675.

Which z-score does the source give for GCCUGUUAUAUGUGGCCUUTT against Olfr1352 here?
Its z-score is 0.673.

With GGAAUGUGAAGAAGAAAUUTT against Dnttip2 as the sequence, how does the z-score read?
The z-score was 2.03 (active).

Which z-score does the source give for GGAAAAAAUGGAAAACUGGTT against Polr1b here?
The z-score was -0.965.

For GGAAAAACAGUGCAGAUGGTT against Smchd1, which z-score is on record?
Its z-score is 0.228.

With GGAACGUAAACUAAGCCCGTT against Foxb1 as the sequence, how does the z-score read?
Its z-score is 0.458.

For CCAUUAAUUACGUGUUUGUTT against Dixdc1, which z-score is on record?
Its z-score is -0.104.

With CCAUCCAGCUUUCAUUAAATT against Nckap1l as the sequence, how does the z-score read?
The z-score was 0.508.

Which z-score does the source give for GGUGCAUUUUGUCUAUGAUTT against Lamp5 here?
Its z-score is -2.04 (active).

With CCUCAUGCAGCUCAAUCUATT against Prelp as the sequence, how does the z-score read?
The z-score was -2.41 (active).

With GGAGUGCAGUACAAAGGACTT against Ahsa1 as the sequence, how does the z-score read?
The z-score was 0.872.

With CCAGAAAAAAGAUUGUACATT against Hesx1 as the sequence, how does the z-score read?
Its z-score is -0.43.

Which z-score does the source give for CCGCCAGACCUUCAUUACCTT against Chia1 here?
Its z-score is -0.515.

For CCUUCUAGAGUACAUCAUATT against Prl7d1, which z-score is on record?
Its z-score is 0.298.

With GGUCCACUUGCCAUCUAUUTT against Zfp54 as the sequence, how does the z-score read?
The z-score was -1.09.

Which z-score does the source give for GCUCUCCUUGAUCGAGAGATT against Spryd7 here?
The z-score was -2.65 (active).

With GGUUCAGACCAUCUUGGAATT against Bag3 as the sequence, how does the z-score read?
Its z-score is -0.936.

Which z-score does the source give for GGAAUGCAUGAUGAUGUCATT against Prl7a2 here?
The z-score was -0.783.

Which z-score does the source give for GGCUAUGGAGUUCACCACATT against Krtap5-5 here?
The z-score was -2.66 (active).

Which z-score does the source give for GCACAGACAUCUUUUGCCATT against Man2a2 here?
The z-score was -1.

Which z-score does the source give for GGGAAGAACUUCAAGCUUGTT against Ptk2b here?
The z-score was 0.668.

For GGGAAGCAACAUGAUUAAATT against Kat7, which z-score is on record?
Its z-score is 0.669.

Which z-score does the source give for CCAGUUUGGUAAUCAUGAATT against Cyb561d2 here?
The z-score was -0.244.

Which z-score does the source give for “GGACAGGAUCAGAGAAAGATT against Zbtb7c” here?
Its z-score is -2.15 (active).

For GGUUGAAAAGUAUCAAAGATT against Pus7l, which z-score is on record?
Its z-score is -0.359.

Which z-score does the source give for GCACGUAGUAAGAUGUUACTT against Cnot9 here?
The z-score was -0.969.

Which z-score does the source give for GGAACCAGAUCUCAUGCCCTT against Endov here?
The z-score was -1.47.

For GGAUGAUCUUGGUGUACACTT against Tmem91, which z-score is on record?
The z-score was 3.04 (active).

For GGCUUUAAUGCCUGUAUUATT against Ilvbl, which z-score is on record?
Its z-score is -0.185.

With GGUCUCACAAAAACAGUUCTT against Casq2 as the sequence, how does the z-score read?
Its z-score is -0.317.

With GGAGAUCCUUAAGCUGUUGTT against Aen as the sequence, how does the z-score read?
The z-score was -2.37 (active).

Which z-score does the source give for GGACACUCAAUGAAAUCUATT against Foxp3 here?
The z-score was 1.21.

With CCAAAGUUUUAUCAGUUUGTT against Gpr87 as the sequence, how does the z-score read?
Its z-score is 0.653.

Which z-score does the source give for GGGUUCUCAAGGUUGCAUUTT against Frs3 here?
Its z-score is 1.15.

For GGGACAUGAGCCAUUCAUCTT against Lcor, which z-score is on record?
Its z-score is 0.749.

For GGUCAGAAGGUGUGUUAUATT against Rad52, which z-score is on record?
The z-score was 0.338.

With GGGCAACACAGGACAUCUATT against Amot as the sequence, how does the z-score read?
The z-score was -0.35.

Which z-score does the source give for GCUAAUAGCCUGCCUAAGGTT against Plekhj1 here?
The z-score was 1.35.

With GGCAGAAUGGGAAAUGUAUTT against Htr7 as the sequence, how does the z-score read?
Its z-score is -0.841.

With GGUCUACCUAAAACUGGAGTT against Cbln4 as the sequence, how does the z-score read?
The z-score was 0.337.

Which z-score does the source give for GGGAGAGUCAAAAAAAGAUTT against Khdrbs1 here?
The z-score was -0.536.

Which z-score does the source give for GCUAUAUAAUGCUUAUGUGTT against Tpr here?
Its z-score is -0.501.

Which z-score does the source give for GGAAAACAAGAGAAGGCGCTT against Pom121 here?
Its z-score is 0.361.

With GGUGUAGCUGGAAUUGGCATT against Nlrp4b as the sequence, how does the z-score read?
Its z-score is -0.0207.

For GGCUUCAUGCCUUAUCCACTT against Fam166a, which z-score is on record?
Its z-score is -0.314.

With GGUUCUUGUUCAUUCUCUUTT against Slc4a4 as the sequence, how does the z-score read?
The z-score was -0.0837.

Which z-score does the source give for GGAUCUGGAUACUUUUCCATT against Arhgap22 here?
The z-score was -2.09 (active).

For GGCGUGUCUUGAUAGAAAUTT against Tesmin, which z-score is on record?
The z-score was 0.652.

With GGUAUCAGACAGCUGUAACTT against Mptx1 as the sequence, how does the z-score read?
Its z-score is 0.359.

Which z-score does the source give for GGGCUUGUAGAUGUGCGUATT against Hic2 here?
Its z-score is 3.32 (active).

With GCUGUGUGACCAGCUGUUGTT against Krtap9-1 as the sequence, how does the z-score read?
The z-score was 0.44.

For GCUUACUUUGGAACACAAATT against Tex18, which z-score is on record?
Its z-score is 1.22.

With GGGAGUUCAACUUGAUGUATT against Irf6 as the sequence, how does the z-score read?
Its z-score is -1.45.

Which z-score does the source give for GCCGUACCGGAUUUUUUUCTT against Smyd3 here?
The z-score was 4 (active).

Which z-score does the source give for GCAUGAAUCGUGCGAAGAUTT against Zfp871 here?
Its z-score is 0.903.

With “GGCUCACAUUGUAACUUAGTT against Krtap5-2” as the sequence, how does the z-score read?
Its z-score is 1.41.

For GCUAAGUACGUUCAUGGCATT against Gba, which z-score is on record?
Its z-score is 0.571.

Which z-score does the source give for GCUUCUAGCCUGUAUUGCCTT against Rps8 here?
The z-score was 0.31.

For GCGGCUCCAUCAGAAAAUGTT against Htatip2, which z-score is on record?
The z-score was 0.526.

Which z-score does the source give for CCUUCAUUGGUUAGCAUGUTT against Rbl2 here?
Its z-score is -0.424.

For CCGUAUAAACAUUUAUGAGTT against Bmp4, which z-score is on record?
The z-score was -0.295.

With GGGUCCUUUUUCACAUGGUTT against Asph as the sequence, how does the z-score read?
The z-score was 2.82 (active).

For GGUAAAGACAAGAUUAAAGTT against Cyp39a1, which z-score is on record?
The z-score was -0.308.

Which z-score does the source give for GGAGCUACACACAUAGGAATT against Clec2h here?
Its z-score is 0.891.

Which z-score does the source give for GGAGUUGUGGAAUUCUCUATT against Extl2 here?
Its z-score is -1.3.

Which z-score does the source give for GGAAUCAAAGGUCAAGCCATT against Rnf181 here?
Its z-score is 2.17 (active).

— PubChem BioAssay AID1508600 (Functional Genomics Laboratory (NCATS/FGL), 2020)
